Data as given in PubChem BioAssay AID1347434 (National Center for Advancing Translational Sciences (NCATS), 2020).
Hit rate of the full screen: of about 1,200 compounds, about 30 (2%) were called active. Another 23% or so got no clear call; they are omitted. Calls follow the shape of the dose curve; as a rule, active = well fitted inhibition curve with a large enough effect; inconclusive = small, poorly fitted or top-dose-only effect; inactive = flat fitted curve, though single readings scatter. For the sample, actives were picked, then their nearest neighbours and some compounds at random.

The compounds below were run against Single-stranded DNA cytosine deaminase (Homo sapiens) (UniProt Q9GZX7) (assay: Confirmatory qHTS assay for inhibitors of Activation Induced Cytidine Deaminase (AID): AID signals). Conditions: recombinant AID, FRET deamination/UDG coupled fluorescence, 4 h; series mostly up to 115 µM; activity, negative = inhibition: at the top concentration.
Procedure, shortened: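 Read 1 (AID) was measured at 540 ex/590 em after a 30 min NaOH step. The reaction was AID (1 uM, 4/3x stock) with UDG, compound at final 7.32 nM - 114 uM for 10 min, then DJC20/DJC23 substrate for 4 hr at room temperature. A UDG read at 560/665 serves as counterscreen.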
% is scaled to controls: 0 for no effect and ±100 for the full control effect; potency is read from the fitted curve at half-maximal effect.

Chain of Single-stranded DNA cytosine deaminase (Homo sapiens) (Q9GZX7 whole entry, looked up): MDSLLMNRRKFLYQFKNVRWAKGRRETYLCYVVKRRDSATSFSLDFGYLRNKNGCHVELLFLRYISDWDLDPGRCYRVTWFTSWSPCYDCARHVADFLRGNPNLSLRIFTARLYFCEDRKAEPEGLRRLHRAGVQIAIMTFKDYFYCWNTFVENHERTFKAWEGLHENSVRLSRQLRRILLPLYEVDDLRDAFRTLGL

| SMILES | activity, negative = inhibition | Potency |
| --- | --- | --- |
| Clc1ccc(-c2noc3ncnc(NCCCN4CCN(c5ccccc5)CC4)c23)cc1 | 0.554% (inactive) |  |
| Cc1ccc(C)c(CN2C(=O)c3ccccc3S(=O)c3ccc(C(=O)N4CCC(C)CC4)cc32)c1 (configuration not stated) | -10.6% (inactive) |  |
| COc1ccc(NC(=O)CSc2nc3nc(C)c(Cc4ccccc4)c(C)n3n2)cc1OC | -21.6% (inactive) |  |
| CCOc1ccc(CCNC(=O)c2nc(-c3cccc(F)c3)n3c2CCCCC3)cc1OCC | -12% (inactive) |  |
| COc1ccc(CCN2CCC(CNC(=O)c3cnn(-c4cccc(Cl)c4)c3C3CCN(C(=O)OC(C)(C)C)CC3)CC2)cc1 |  | 31.6 µM (active) |
| CCC(Sc1nc2c(sc3ccccc32)c(=O)n1CCc1ccc(OC)c(OC)c1)C(=O)N(CC)CC (configuration not stated) | -18.2% (inactive) |  |
| CCc1nnc(SCc2cccc(F)c2)c2cc3sc(C)cc3n12 | -18.8% (inactive) |  |
| Cc1oc(-c2cccc(Br)c2)nc1Cn1c(SCc2cccc(F)c2)nc2cccnc21 | 0.648% (inactive) |  |
| Cc1ccc(Cl)cc1NC(=O)C(C)n1nc(-c2ccccc2)ccc1=O (configuration not stated) | -16.4% (inactive) |  |
| CCCCOc1ccc(C(=O)NCC(c2ccc(Cl)cc2)N2CCOCC2)cc1 (configuration not stated) | -2.89% (inactive) |  |
| Cc1cccc(N2CCN(C(=O)CS(=O)(=O)Cc3nc(-c4ccccc4C)oc3C)CC2C)c1 (configuration not stated) | 2.05% (inactive) |  |
| Cc1ccc(Cc2c(C)nc3nc(SCC(=O)NC(C)c4ccccc4)nn3c2C)cc1 (configuration not stated) | -6.04% (inactive) |  |
| CCCOc1ccc(-c2nn(-c3ccccc3)cc2C2NC(=O)NC(C)=C2C(=O)OC(C)C)cc1 (configuration not stated) | -11.1% (inactive) |  |
| CCn1cc(C(=O)NCCCOC(C)C)c(=O)c2cc(S(=O)(=O)N(C)C3CCCCC3)ccc21 | -14.5% (inactive) |  |
| Cc1cccc(Cn2c(=O)n3nc(-c4ccccc4)nc3c3ccccc32)c1 | -4.38% (inactive) |  |
| Cc1ccc(-n2cnc3cc(C(=O)NCCC4=CCCCC4)ccc32)c(C)c1 | -13.5% (inactive) |  |
| COc1ccc(N2CCN(C(=O)c3sc4nc5n(c(=O)c4c3C)CCC5)CC2)cc1 | -13.6% (inactive) |  |
| O=C(NCCc1ccc(Cl)cc1)c1ccc2c(c1)N(Cc1ccc(Cl)cc1)C(=O)CS2 | -4.7% (inactive) |  |
| COc1ccc(CC(=O)Nc2sc3c(c2C(=O)Nc2cccc(Cl)c2)CCCCC3)cc1 | 2.52% (inactive) |  |

| SMILES | activity, negative = inhibition | Potency |
| --- | --- | --- |
| O=C(c1noc2c1CCCCC2)N1CCN(c2ccc(Cl)cc2)CC1 | -0.744% (inactive) |  |
| Cc1ccc(Cl)cc1N1CCN(CCCNC(=O)c2ccc3nc(N4CCCCC4)sc3c2)CC1 | -4.77% (inactive) |  |
| COc1ccc(NCc2nc3ccccc3n2CCOc2ccccc2C)cc1 | -11.3% (inactive) |  |
| CCn1c(SCc2ccc(F)cc2Cl)nc(=O)c2c(C(=O)OC)cc(C3CC3)nc21 | -28.3% (inactive) |  |
| CC1=Nc2cc(C(=O)N3CCC(C)CC3)ccc2Sc2ccc(Cl)cc21 | -5.99% (inactive) |  |
| CCOc1ccc(CN2CCc3nc(Nc4ccc(OC)cc4OC)ncc3C2)cc1 | -2.62% (inactive) |  |
| CC(=O)O[C@H]1C[C@@H]2CC[C@@H]3[C@H](CC[C@@]4(C)[C@H]3C[C@H]([N+]3(C)CCCCC3)[C@@H]4OC(C)=O)[C@@]2(C)C[C@@H]1[N+]1(C)CCCCC1 |  | 17.8 µM (active) |
| Cc1cccc(N(CC(=O)NCCSCc2cccc(Cl)c2)S(=O)(=O)c2ccccc2)c1C | -3.57% (inactive) |  |
| Cc1cc2c(cc3c(SCc4cccc(Cl)c4)nnc(C)n32)o1 | 0.875% (inactive) |  |
| Fc1ccc(Cn2c(-c3cccc(Br)c3)nc3ccccc32)cc1 | -17.1% (inactive) |  |
| C[N+](C)(CCCCCC[N+](C)(C)CCCN1C(=O)c2cccc3cccc(c23)C1=O)CCCN1C(=O)c2cccc3cccc(c23)C1=O |  | 5.01 µM (active) |
| CCN(C(=O)Cn1c(SCC(=O)Nc2ccc(OC)cc2)nc2ccccc21)c1cccc(C)c1 | -22% (inactive) |  |
| Cc1cccc(C)c1OCC(=O)N(Cc1ccco1)Cc1ccco1 | -0.167% (inactive) |  |
| N#C/C(=C\c1ccc(-c2cc(Cl)ccc2Cl)o1)C(=O)Nc1ccccc1C(=O)O |  | 28.2 µM (active) |
| Cc1ccc(NC(=O)CSc2ncc(S(=O)(=O)c3ccc(C(C)C)cc3)c(=O)[nH]2)cc1C |  | 31.6 µM (active) |
| Cc1ccc(C)c(N2CCN(C(=O)c3ccc(CS(=O)(=O)c4ccc(Br)cc4)o3)CC2)c1 | -8.36% (inactive) |  |
| CCN(CC)c1cc(C)c2cc(NC(=O)c3cccc(OC)c3)ccc2n1 | -9.48% (inactive) |  |
| Cc1ccc(Nc2c3c(nc4nc(-c5cccs5)nn24)CCCC3)cc1F | -24.6% (inactive) |  |
| CCOC(=O)c1c(C)n(-c2ccccc2)c2ccc(OC(=O)c3ccccc3NC(=O)C(C)(C)C)cc12 | 11.3% (inactive) |  |

| SMILES | activity, negative = inhibition | Potency |
| --- | --- | --- |
| Cc1cccc(N2CCN(C(=O)c3sc4nc5n(c(=O)c4c3C)CCC5)CC2C)c1 (configuration not stated) | -8.89% (inactive) |  |
| Cc1ccc2nc(Cl)c3cc(C(=O)N4CCCC(C)C4)sc3c2c1 (configuration not stated) | -2.34% (inactive) |  |
| CN1CCN(c2nc3c(S(=O)(=O)c4ccc(Cl)cc4)nnn3c3ccsc23)CC1 | -27.7% (inactive) |  |
| Cc1cc(C)c(NC(=O)CSc2ncc(S(=O)(=O)c3ccc(C(C)(C)C)cc3)c(=O)[nH]2)c(C)c1 | -9.91% (inactive) |  |
| Cc1ccc(Cl)cc1N1CCN(C(=O)c2ccc(C)c(-n3c(C)nc4cccnc43)c2)CC1 | -6.99% (inactive) |  |
| COC(=O)c1cc(Cl)ccc1NC(=O)CSc1ncc(S(=O)(=O)c2ccc(Br)cc2)c(=O)[nH]1 | -7.72% (inactive) |  |
| Cc1ccc(C2=NN(CC(=O)NCCCN(CC(C)C)CC(C)C)C(=O)CC2)cc1 | -12.2% (inactive) |  |
| C=CCc1ccccc1OCCSc1nc(-c2ccc(C(C)(C)C)cc2)nc2cc(=O)[nH]n12 | -11.2% (inactive) |  |
| CCN1C(=O)c2ccccc2S(=O)c2ccc(C(=O)N3CCN(c4cccc(C)c4)C(C)C3)cc21 (configuration not stated) | -22.1% (inactive) |  |
| COc1cccc(-c2nc(CS(=O)CC(=O)N3CCN(c4cccc(C(F)(F)F)c4)CC3)c(C)o2)c1 (configuration not stated) | -23.9% (inactive) |  |
| CN(C)CCNc1ncnc2c1cnn2-c1cccc(Cl)c1 | -20.9% (inactive) |  |
| CCOc1ccc(-c2nn(-c3ccccc3)cc2C2NC(=O)NC(C)=C2C(=O)OC(C)C)cc1C (configuration not stated) | -12.4% (inactive) |  |
| Cc1ccc(N(CC(=O)N2CCN(c3cc(C)ccc3C)CC2)S(=O)(=O)c2c(C)nn(C)c2C)cc1 | -24.2% (inactive) |  |
| Cn1c(SCc2ccc(F)cc2)nc2ccc(C(=O)NCc3ccc(F)cc3)cc21 | -11.1% (inactive) |  |
| O=C(NCCc1nc2ccccc2n1Cc1ccc(Cl)cc1Cl)c1ccco1 | -6.08% (inactive) |  |
| O=C(CSc1nc2ccccc2nc1Cc1ccccc1)Nc1ccccc1C(F)(F)F | 1.65% (inactive) |  |
| N#C/C(=C\c1ccc(-c2ccccc2C(=O)O)o1)c1nc2ccccc2[nH]1 | 33.8% (inactive) |  |
| O=C(CCCCCn1c(=O)[nH]c2ccccc2c1=O)NCc1ccc(Cl)cc1 | 9.51% (inactive) |  |
| Cc1cccc(C)c1NC(=O)CS(=O)(=O)c1nc(-c2ccc(Cl)cc2)cn1-c1ccccc1 | -7.27% (inactive) |  |
